About 83,000 compounds went through this panel and 20% of them were active in at least one assay; those are over-represented in the sample as a whole.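 Results are percent growth after 48 hours of single-concentration exposure. 100 means growth as in untreated cells, lower positive values show inhibition; negative values down to -100 show cell death.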 A number with no mark means an inactive call. Active and inactive are the calls of the source. The calls were made as follows: active = growth percent below 10; inactive = the rest.

Experimental findings from PubChem BioAssay (NCI) are described below.

Holding throughout (test): NCI-60 one-dose screen, 48 h (100 = growth as untreated, 0 = no growth, -100 = all killed)
Holding throughout (conditions): 10 µM unless noted

Test [1] concerns HCT-15 colon.
Test [2] relates to HT29 colon.
In test [3] the test system is SNB-75 CNS.
In test [4] the test system is U251 CNS.
In test [5] the test system is PC-3 prostate.
Test [6] has as its system SK-MEL-5 melanoma.
Test [7] relates to UACC-62 melanoma.
The test system of test [8] is LOX IMVI melanoma.
Test [9] deals with SK-MEL-28 melanoma.

As for `C[N+]12CN3CN(CN(C3)C1)C2`, the growth in [1] is 110%; in test [2], 99.3%; in test [3] it was 46.8%; in test [4], 100%; in [5], 81.3%; in [6] it was 112%. Moreover, the values for the growth in [7], in [8] and in test [9] were 104%, 99.7% and 106%, respectively.
Consider `COc1ccc(S(=O)(=O)Nc2c(/C=C\c3cc(OC)c(OC)c(OC)c3)ccc(OC)c2O)cc1OC`, for which the growth in [1] is 15.6%; in [2], 10%; in test [3] it was 43.8%; in [4] it was 12.9%; in test [5], 28.2%; in test [6], -34.9% (active). For the same molecule, the growth was 45.2% in [7], 21.6% in [8] and 58.6% in [9].
On to `COc1ccc2c(c1)c(C1(O)CC(CSC#N)OC1=O)cn2C(=O)c1ccc(Cl)cc1` (centres undefined), for which the growth in [1] was 98.7%; in [2], 110%; in test [3], 83.7%; in [4] it was 102%; in test [5] it was 96.2%; in test [6] it was 111%. Besides, the growth in [7] is 88.6%; in [8], 97.8%; in test [9], 150%.
With `CC(C)=CCC[C@H](C(=O)O)[C@@H]1CC[C@]2(C)C3=C(CC[C@@]12C)[C@@]1(C)CC[C@H](O)C(C)(C)[C@@H]1CC3`, the growth was 97.7% in [1]; 91% in [2]; 90.1% in test [3]; 94.5% in test [4]; 84.8% in test [5]; 103% in test [6]. Moreover, the growth in [7] is 96.1%; in test [8], 102%; in test [9] it was 103%.
With `CCC(O)(CN)c1ccccc1` (centres undefined), the growth was 103% in [1]; 95.6% in test [2]; 93.5% in test [3]; 93.6% in test [4]; 87.5% in [5]; 98.9% in test [6]. Also, the growth in [7] is 100%; in test [8] it was 105%; in test [9], 115%.
Consider `CC12CCC=CC1CCC1C2CCC2(C)C(c3ccc(=O)oc3)CCC12O` (centres undefined), for which the growth in [1] is -71.7% (active); in [2], -66.5% (active); in test [3], -56.7% (active); in test [4] it was -77.2% (active); in test [5] it was -19.6% (active); in [6] it was -56.6% (active). In addition, the growth in [7] was -65.4% (active); in test [8], -83.8% (active); in [9], -31.1% (active).
Turning to `c1cc2c(c3c1CCNC3)OCO2`, the growth was 102% in test [1]; 91.8% in [2]; 86.8% in [3]; 92.6% in [4]; 102% in test [5]; 101% in test [6]. In addition, the growth is 100% in test [7], 95.7% in test [8] and 109% in test [9].
On to `O=C1NC(=O)C(=Cc2cn(C(=O)c3ccccc3)c3ccccc23)C(=O)N1`, for which the growth is 101% in test [1]; 97% in test [2]; 73.1% in test [3]; 102% in test [4]; 79.4% in [5]; 92.3% in [6]. Further, the growth was 85.9% in test [7], 90.8% in test [8] and 111% in test [9].
In the case of `Cc1c(NS(=O)(=O)c2ccccc2)ccc([N+](=O)[O-])c1Cl`, the growth in test [1] is 64.9%; in test [2] it was 76.4%; in test [3], 75.4%; in test [4] it was 63.5%; in [5], 56.2%; in [6], 25.8%. Further, the growth in test [7] is 31.2%; in test [9], 70.5%.
Consider `Nc1ncnc2n[nH]nc12`, for which the growth in test [1] was 63.4%; in test [2] it was 79.7%; in [3], 90.6%; in test [4], 70.1%; in test [6] it was 72.5%; in [7], 46.7%. The growth in test [8] is 43.9%; in test [9], 87.6%.
`COc1cccc(C=NC(Cc2cnc[nH]2)C(=O)O)c1O` (centres undefined): the growth in test [1] was 108%; in test [2] it was 100%; in test [3], 86.3%; in test [4], 102%; in [5], 51.5%; in [6], 94.2%. Also, the growth in [7] was 95.6%; in test [8] it was 100%; in test [9], 103%.
As to `COc1cc(/C=N/C2=C(C#N)C(c3ccco3)c3c(c4cc(C)ccc4oc3=O)O2)cc(OC)c1OC` (centres undefined), the growth is 91.8% in test [1]; 109% in test [2]; 82.7% in test [3]; 96.6% in test [4]; 89.9% in test [5]; 93.5% in test [6]. Also, the growth is 55.6% in [7], 88.5% in test [8] and 81.7% in [9].
As for `O=C1C(N2CC2)=C(N2CC2)C(=O)C(N2CC2)=C1N1CC1`, the growth in test [1] is 2.19% (active); in [2] it was 2.38% (active); in test [3], -52.6% (active); in [4] it was -63.6% (active); in [5], 7.53% (active); in test [6] it was -76.7% (active). The growth in test [7] was -84.6% (active); in test [8] it was -61.5% (active); in [9], -51.8% (active).
As for `CC(=O)O[C@H]1CC[C@H]2[C@@H]3CC=C4c5nc(-c6ccccc6)sc5CC[C@]4(C)[C@H]3CC[C@]12C`, the growth in [1] was 9.12% (active); in [2], -31.5% (active); in test [3], 91.4%; in [4] it was 47.5%; in [5], 72.3%; in test [6] it was 59.9%. In addition, the growth was 50.7% in test [7], 29.8% in [8] and 90.4% in [9].
For `CCCCC1(CCC)C(=O)NC(=S)NC1=O`, the growth is 93.7% in test [1]; 105% in test [2]; 77.5% in test [3]; 95.9% in [4]; 80.4% in test [5]; 104% in test [6]. In addition, the values for the growth in test [7], in test [8] and in test [9] were 104%, 103% and 108%, respectively.
Consider `C=CCn1cc(C=C2C(=O)N(C)C(=O)N(C)C2=O)c2ccccc21`, for which the growth in [1] is 106%; in test [2], 104%; in test [3], 78.7%; in test [4], 98.2%; in [5] it was 89.4%; in test [6] it was 94.9%. For the same molecule, the growth in test [7] is 93.8%; in test [8] it was 94.8%; in test [9], 97.9%.
Regarding `O=C1Nc2ccccc2C2c3cccn3-c3ccccc3CN12` (centres undefined), the growth is 38% in [1]; 11.3% in test [2]; 21.1% in test [3]; 14.7% in test [4]; 48.6% in [5]; 43.1% in [6]. The growth was 35% in test [7], 63% in test [8] and 66.6% in [9].
With `C=CC[n+]1ccc(-c2cc[n+](CC=C)cc2)cc1`, the growth in [1] was 96.4%; in test [2] it was 29.1%; in [3], 92.5%; in test [4], 89.4%; in test [5], 90.9%; in test [6], 71.4%. Also, the growth in test [7] is 110%; in test [8] it was 101%; in [9], 102%.
Consider `C=CCCCCCCCCC(=O)[O-].C=CCCCCCCCCC(=O)[O-].[Zn+2]`, for which the growth in test [1] was 101%; in [2], 105%; in test [3], 103%; in test [4], 89%; in test [5] it was 85.7%; in test [6], 113%. The figures for the growth in test [7], in test [8] and in test [9] were 99.4%, 90.5% and 104%, respectively.
For `CN1C(=O)N[C@H]2[C@@H]3NC(=O)c4ccc(Br)n4[C@@H]3C[C@]21O`, the growth is 3.29% (active) in test [1]; -15.6% (active) in test [2]; -70.3% (active) in test [3]; -13.8% (active) in test [4]; -11.7% (active) in [5]; -76.7% (active) in test [6]. For the same molecule, the results for the growth in test [7], in test [8] and in test [9] were -54.2% (active), -42% (active) and -34.9% (active), respectively.
Take `Cn1cc(-c2csc(-c3cn(CCCCN4CCCCC4)c4ccc(F)cc34)n2)c2cccnc21`: the growth in test [1] is 76%; in [2] it was -73.5% (active); in [3], 68.8%; in test [4] it was 80.7%; in test [5], 68.4%; in [6], -100% (active). Further, the growth in test [8] is 75.9%; in [9], -78.2% (active).
Regarding `COc1ccc(/C=C\c2cc(OC)c(OC)c(OC)c2)cc1NC(=O)/C=C/c1ccc(OC)c(OC)c1`, the growth in test [1] is 29.7%; in [2], 15.7%; in test [3], 16%; in [4], 35.4%; in test [5], 31.7%; in test [6], 5.07% (active). Also, the growth in test [7] is 36.6%; in test [8], 30.8%; in [9], 51.8%.
`CC(=O)O[C@H]1C(=O)[C@@]2(C)[C@H]([C@H](OC(=O)c3ccccc3)[C@]3(O)C[C@H](OC(=O)[C@H](OC(=O)OC[C@@H]4COC(C)(C)O4)[C@@H](NC(=O)c4ccccc4)c4ccccc4)C(C)=C1C3(C)C)[C@]1(OC(C)=O)CO[C@@H]1C[C@@H]2O`: the growth in test [1] is 3.91% (active); in test [2], -2.35% (active); in test [3], -15.6% (active); in [4], 17%; in [5], 22.1%; in test [6] it was 22%. For the same molecule, the results for the growth in test [7] and in test [9] were 24.2% and 52%, respectively.
As for `O=C(Nc1ccc([As]=[As]c2ccc(NC(=O)c3ccccc3)cc2)cc1)c1ccccc1` (centres undefined), the growth in test [1] is -79.6% (active); in [2], -35.7% (active); in test [3], -97% (active); in [4] it was -78.6% (active); in [5], -86.2% (active); in test [6] it was -99.6% (active). Also, the figures for the growth in test [8] and in test [9] were -52.2% (active) and -94% (active), respectively.
With `Nc1ccc(Cl)cc1`, the growth was 100% in test [1]; 97.5% in test [2]; 88.3% in [3]; 96.9% in test [4]; 86% in test [5]; 99.7% in [6]. Also, the growth is 101% in test [7], 92.8% in test [8] and 109% in [9].
On to `CC(C)CCC(=O)O[C@H]1CC[C@H]2[C@@H]3CCC4=CC(=O)CC[C@]4(C)[C@H]3CC[C@]12C`, for which the growth was 97.4% in test [1]; 106% in test [2]; 82.6% in test [3]; 99.2% in test [4]; 92.8% in test [5]; 96.5% in test [6]. Further, the growth is 97.9% in test [8] and 99.8% in test [9].
As for `CCc1ccccc1[C@@H]1C[C@]2(C)CCO[C@@H]2OO1`, the growth in [1] is 107%; in test [2] it was 98.4%; in test [3], 84.7%; in [4] it was 99.2%; in test [5], 100%; in test [6], 102%. Also, the growth in test [7] is 99.9%; in test [8], 99.9%; in test [9], 110%.
`COc1ccc(C(=O)c2cc(OC)c(OC)c(OC)c2)cc1OC(C)=O`: the growth in test [1] is 12.7%; in [2] it was 18.8%; in test [3] it was 40.4%; in test [4], 6.47% (active); in test [5], 14.1%; in [6], -35.1% (active). The growth is 38.9% in test [7], 19.7% in test [8] and 56.6% in test [9].
Turning to `CCCCCCCCCCCCCCCCCC1OC[C@@H](COC(=O)O[C@@H](C(=O)O[C@H]2C[C@@]3(O)[C@@H](OC(=O)c4ccccc4)[C@@H]4[C@]5(OC(C)=O)CO[C@@H]5C[C@H](O)[C@@]4(C)C(=O)[C@H](OC(C)=O)C(=C2C)C3(C)C)[C@@H](NC(=O)c2ccccc2)c2ccccc2)O1` (some centres undefined), the growth is 100% in test [1]; 18.2% in [2]; 50.2% in test [3]; 58% in test [4]; 46.6% in test [5]; 75.7% in [6]. Besides, the growth is 58.7% in [7] and 59% in [9].
